# GPR151 ag = activators of human GPR151, primary screen, cell-based, PathHunter beta-arrestin, luminescence; activation, % at 11.2 µM; PathHunter beta-arrestin GPR151 cells; hit rate 1% among 650,000; AID 1508602, 2020; in the data active means activation above about 4.9%;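 further: 0% = median of compound wells and 100% = cells with positive control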
# Target sequence (Q8TDV0 whole entry, looked up): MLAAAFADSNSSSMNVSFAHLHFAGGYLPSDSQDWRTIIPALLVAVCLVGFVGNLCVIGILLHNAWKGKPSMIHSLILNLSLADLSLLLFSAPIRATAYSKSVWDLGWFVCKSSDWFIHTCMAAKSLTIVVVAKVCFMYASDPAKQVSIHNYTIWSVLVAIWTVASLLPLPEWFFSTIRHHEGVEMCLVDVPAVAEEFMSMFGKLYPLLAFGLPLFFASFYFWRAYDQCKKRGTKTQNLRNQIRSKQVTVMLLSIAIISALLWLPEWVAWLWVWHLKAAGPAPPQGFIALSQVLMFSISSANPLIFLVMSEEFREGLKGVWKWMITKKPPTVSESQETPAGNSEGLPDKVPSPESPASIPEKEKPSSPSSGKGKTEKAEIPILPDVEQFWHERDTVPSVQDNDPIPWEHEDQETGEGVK
# TEAD-YAP inh = TEAD-YAP interaction inhibition, primary screen, TEAD-YAP interaction inhibitor project, luminescence, HEK-TIYL cells. AID 1259422, 2018. inhibition, % at 9.12 µM. hit rate 1.4% among 640,000. TEAD-Gal4/YAP UAS-luciferase luminescence; in the data active means inhibition above about 32%;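 further: 0% = median of test compound wells and 100% = reference inhibitor wells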
# FBW7 activator = FBW7 E3 ligase activators, primary screen, biochemical, AlphaScreen, human | AlphaScreen FBW7–phospho-cyclin E peptide binding, activator screen | normalized activity (activation), % at 26.1 µM | hit rate 0.13% among 650,000 | AID 1259310, 2017; in the data active means normalized activity above about 1.9%;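 further: purified mutant Fbw7 with reduced substrate affinity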
# MITF inh = MITF inhibitors, primary screen, biochemical, AlphaScreen, human | Microphthalmia-associated transcription factor (Homo sapiens), O75030 | AlphaScreen MITF homodimerization, bead proximity signal | inhibition, % at 2.6 µM | hit rate 0.91% among 650,000; in the data active means inhibition above about 50%;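 further: 0% = vehicle wells with protein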
# MITF inh conf = MITF inhibitors, retest of hits, confirmation, biochemical, AlphaScreen, triplicate; AID 1259372, 2018; hit rate 16% among 4,700; inhibition, % at 2.6 µM; AlphaScreen MITF homodimerization, biotin/His-MITF beads; shares compounds with MITF inh;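 active means inhibition above a cutoff derived from the DMSO control wells, cut at about 28% in these data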;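 further: 0% = MITF dimer wells with DMSO only; inhibitors lower the bead chemiluminescence by keeping MITF from dimerizing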
# AS interf DR = AlphaScreen optical interference compounds, dose response, counter-screen, biochemical, HTS; AlphaScreen optical interference counterscreen, cell-free; AID 1259373, 2018; hit rate 6% among 480; IC50, µM; shares compounds with MITF inh; call rule not given here
# AlphaScreen intf2 = AlphaScreen optical interference compounds, counter-screen for MITF inhibitor project, biochemical, triplicate; shares compounds with MITF inh; LysRS AlphaScreen counterscreen, signal interference; inhibition, % at 2.6 µM; hit rate 7.6% among 4,700; AID 1259376, 2018;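 active means inhibition above a cutoff derived from the DMSO control wells, cut at about 30% in these data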
# Active calls of the source: *; · = no result given. Only some compounds are listed: those with a hit (about 3.4% of all), similar ones and a draw of the others.
SMILES,GPR151 ag,TEAD-YAP inh,FBW7 activator,MITF inh,MITF inh conf,AlphaScreen intf2,others
COc1cccc(/C=N\NC(=O)CNc2ccc(C)cc2)c1O,0,-3,0,-24,·,·,
COc1cc(C(=O)N2CCN(Cc3cccnc3)CC2)cc(OC)c1OC,0,-3,1,54*,2,0,
O=C(Nc1ccc(Cl)cc1)c1cc(Cl)ccc1[N+](=O)[O-],-1,7,0,-6,·,·,
COc1ccccc1C(=O)Nc1ccc(NC(=O)c2ccco2)nc1,-1,-68,0,-2,·,·,
NC(=O)c1ccccc1NC(=O)Cc1cccs1,0,3,0,2,·,·,
c1ccc(CN2CCN(C3CCCC3)CC2)nc1,-1,-9,0,74*,11,10,
CCN(CC)CCCOc1c(OC)cccc1OC,1,9,0,75*,14,-12,
O=C(Nc1ccc(N2CCOCC2)cc1)c1ccc2nc(Nc3ccccn3)sc2c1,3,-14,0,70*,79*,-18,AS interf DR=>6.8
CCN(CC)CCNc1nc(-c2cccs2)c(CC(=O)O)s1,1,5,0,79*,-9,5,
CC(=O)C1CC(=O)OC(c2ccccc2)=N1 (stereo not drawn),2,4,0,-1,·,·,
COc1cc(OC)cc(C(=O)NNC(=O)Nc2ccc(Cl)c(Cl)c2)c1,-2,6,0,11,·,·,
O=C(NCc1cccs1)c1nn2c(C(F)(F)F)cc(-c3ccco3)nc2c1Br,-1,-4,0,78*,5,20,
c1ccc(COc2ccc(OCCCN3CCNCC3)cc2)cc1,1,58*,0,62*,1,5,
CCOC(=O)C1CCN(Cc2ccc(O)c3ncccc23)CC1,0,55*,-2,72*,114*,100*,
O=C(CNCCN1CCCCC1)Nc1ccc(N2CCCCCC2)cc1,0,1,0,91*,8,34*,
CCCCn1c(SCC(=O)NCc2ccco2)nc2ccsc2c1=O,0,-2,0,0,·,·,
CCCCN(Cc1ccco1)C(=O)C(=O)Nc1ccc2nc3n(c(=O)c2c1)CCCCC3,-1,-2,1,76*,8,21,
Cn1cccc1CN1CC[C@H]2[C@H](CCC(=O)N2Cc2ccc(F)cc2)C1,-2,7,0,6,·,·,
O=C(CNCCCN1CCOCC1)Nc1ccc2c(c1)OCO2,-1,2,0,71*,4,12,
COc1cccc(CNC(=O)CCC2CCCN(Cc3csc(C(C)=O)c3)C2)c1 (stereo not drawn),-1,5,0,-9,·,·,
CCC(C)c1ccc(NC(=O)CSc2ccc(C(=O)O)cn2)cc1 (stereo not drawn),1,-3,0,5,·,·,
O=C(NCCc1ccccc1)c1ccc(OC2CCN(C(=O)c3ccsc3)CC2)cc1,-1,1,0,8,·,·,
CCOC(=O)C1=C(C)NC2=C(C(=O)C(C(=O)OC)C(C)C2)C1c1cc(OC)c(OC)cc1Br (stereo not drawn),-2,-14,1,13,·,·,
c1ccc(CN2CCC(N3CCN(C4CCCCC4)CC3)CC2)cc1,1,5,0,30,·,·,
CCOc1cc(C#N)c(NC(=O)c2cc([N+](=O)[O-])ccc2N2CCOCC2)cc1OCC,0,-10,0,67*,15,8,
SMILES,GPR151 ag,TEAD-YAP inh,FBW7 activator,MITF inh,MITF inh conf,AlphaScreen intf2,others
CNC(=S)N1CCN(c2nccnc2NS(=O)(=O)c2ccccc2Cl)CC1,0,2,-1,2,·,·,
CCOc1cccc(OCCN2CCNCC2)c1,-1,-2,0,75*,9,-13,
Cc1ccc(NC(=O)/C(=C/c2ccc(N(C)C)cc2)NC(=O)c2ccccc2F)cc1Cl,1,5,0,3,·,·,
Cn1cccc1CN1CCN(Cc2ccc(F)cc2)CC1,-1,4,0,65*,4,7,
CC(NC(=O)CCc1nnc(CCC2CCCCC2)o1)c1ccncn1 (stereo not drawn),0,-7,0,74*,-1,9,
O=C(O)CN1C(=O)c2cccc3c(Cl)cc(Br)c1c23,0,1,0,2,·,·,
O=C(NC(=S)NNS(=O)(=O)c1ccc(Cl)cc1)c1cc2ccccc2oc1=O,0,6,0,-3,·,·,
O=C(O)/C=C/c1cccc(-c2cnc3ccc(NC4CCOCC4)nn23)c1,1,4,0,13,·,·,
COc1ccc(CN2CCN(Cc3cccnc3)CC2)cc1,2,-14,0,74*,24,13,
Cc1ccc(N=Cc2ccccc2O)cc1F,1,0,1,27,·,·,
C1=CCC(CN2CCN(C3CCCCC3)CC2)CC1 (stereo not drawn),0,-1,0,51*,12,16,
CCC1=NN2C(=N)/C(=C/c3ccc(OCCOc4ccc(C(C)(C)C)cc4)cc3)C(=O)N=C2S1,1,3,0,0,·,·,
O=c1[nH]c(-c2ccco2)nc2sc3c(c12)CCCC3,-1,-28,0,81*,69*,-13,AS interf DR=>9.7
CCOc1ccc(S(=O)(=O)NCc2ccco2)c(C)c1C,-1,-9,0,-1,·,·,
CC(C1=C(O)CC(C)(C)CC1=O)C1C(=O)CC(C)(C)CC1=O (stereo not drawn),1,0,0,4,·,·,
O=C(Cc1ccccc1)Nc1ccc(Nc2ccc(-n3cccn3)nn2)cc1,2,-28,0,60*,17,21,
COC(=O)C(CCSC)NC(=O)C1CC(Cc2cccc(OC)c2)=NO1 (stereo not drawn),-1,-5,0,9,·,·,
O=C(O)CCNC(=O)/C(=C\c1ccco1)NC(=O)c1ccccc1Br,0,10,0,13,·,·,
COc1cc(OC)cc(C(=O)N2CCN(Cc3ccccc3C(F)(F)F)CC2)c1,2,2,0,62*,-3,-2,
Cc1cc(NC(=O)c2nccnc2C(=O)O)ccc1F,1,11,0,12,·,·,
O=C(Nc1cc2ccccc2oc1=O)c1ccc(Br)cc1,0,-26,0,-13,·,·,
CCCCC(=O)Nc1nnc(-c2cccs2)o1,0,2,0,10,·,·,
CN(CCc1ccccn1)Cc1ccncc1,-1,3,0,83*,2,-1,
COc1cccc(CN(CCN(C)C)Cc2ccccc2)c1OC,0,4,0,52*,-6,-3,
Cc1nc(C)c(C(=O)Nc2ccc(Br)cc2)o1,-1,2,0,56*,7,21,
CCOC(=O)C1=C(CN2CCCc3ccccc32)NC(=O)NC1c1ccccc1 (stereo not drawn),-2,17,0,-1,·,·,

# Bioassay records from PubChem.
